# Fh CTSL1 inh: blocks F. hepatica cathepsin L1 in PFM18AAP counter-screen. recombinant F. hepatica cathepsin L1, Z-Leu-Arg-MCA fluorescence. inhibition, % at 5.96 µM. 300,000 compounds, 0.49% hits;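 active = inhibition above the mean of all tested compounds plus 3 SD, set per screening campaign, cut at about 17% in these data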;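 also: 0% = plate median of test compound wells and 100% = 1 µM Z-Phe-Ala-diazomethylketone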
# APOBEC3G inh: APOBEC3G (human) deaminase inhibition; 330,000 compounds, 0.28% hits; AID 493012; inhibition, % at 20 µM; recombinant A3G, ssDNA deamination FAM/TAMRA fluorescence;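 active = inhibition of at least 40% at 20 µM, with no more than 30% in the related APOBEC3A deaminase screen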;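 also: plate controls were DMSO wells with A3G for no effect and wells lacking A3G enzyme for full effect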
# NALP1 yeast inh: NALP1 inhibition. S. cerevisiae NALP1/ASC/caspase-1 growth, X-gal OD620, 72 h. inhibition, % at 10 µM. 280,000 compounds, 0.61% hits; in the data active = inhibition mostly above about 24%, no sharp cut-off; inactive = mostly below about 32%
# HGIII-sPLA2 inh: Blocks human group III sPLA2 activity; Q9NZ20; QFRET BODIPY PC-A2 liposome hydrolysis, fluorescence; inhibition, % at 12.2 µM; 370,000 compounds, 0.56% hits;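 active = inhibition above mean plus 3 SD of compounds lying within the high and low control bounds, cut at about 19% in these data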;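 also: 0% = median of test compound wells and 100% = no enzyme DMSO wells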
# A3A deaminase: inhibitors of human APOBEC3A DNA deaminase; P31941; recombinant A3A, FAM/TAMRA ssDNA deamination fluorescence; inhibition, % at 20 µM; 330,000 compounds, 0.41% hits; AID 493011;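 active = at least 40% inhibition at 20 µM here, with at most 30% in a related deaminase screen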;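 also: plate controls were A3A with DMSO for no effect and wells lacking A3A enzyme for full effect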
# Target sequence (P31941 whole entry, looked up): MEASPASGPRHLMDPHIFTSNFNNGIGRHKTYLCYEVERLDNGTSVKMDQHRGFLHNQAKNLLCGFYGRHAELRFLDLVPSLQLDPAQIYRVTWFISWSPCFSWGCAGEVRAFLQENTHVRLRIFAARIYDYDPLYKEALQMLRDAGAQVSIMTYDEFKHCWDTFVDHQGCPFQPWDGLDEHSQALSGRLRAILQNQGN
# A3G conf: confirmation of human APOBEC3G DNA deaminase inhibitors. shares compounds with APOBEC3G inh. inhibition, % at 20 µM. recombinant A3G ssDNA deaminase, UDG/FAM-TAMRA fluorescence. 890 compounds, 72% hits. AID 493152;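 active = inhibition reaching a set limit in any replicate at 20 µM, the limit being 80% of the first screen's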
# UDG A3G counter: counter-screen for APOBEC3G inhibitors: E. coli UDG. shares compounds with APOBEC3G inh. UDG counterscreen, FAM/TAMRA oligo fluorescence. inhibition, % at 20 µM. 710 tested, under 10 active;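 active = compounds giving 40% or more inhibition at 20 µM in any one of the three replicates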;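 also: plate controls were DMSO wells with UDG and oligo for no effect and DMSO wells lacking both for full effect; inhibitors lower the FAM signal released by uracil excision and alkaline cleavage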
# Target sequence (P12295 whole entry, looked up): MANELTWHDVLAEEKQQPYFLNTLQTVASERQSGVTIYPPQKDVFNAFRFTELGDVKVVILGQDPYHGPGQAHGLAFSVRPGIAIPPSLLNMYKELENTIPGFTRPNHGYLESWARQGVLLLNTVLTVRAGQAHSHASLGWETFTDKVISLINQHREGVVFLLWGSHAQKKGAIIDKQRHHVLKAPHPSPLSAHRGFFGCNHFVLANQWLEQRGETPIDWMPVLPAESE
# Active calls of the source: *; · = not tested or not shown. The list is not random: actives were taken first. Their share in the collection is about 2%.
SMILES,Fh CTSL1 inh,APOBEC3G inh,NALP1 yeast inh,HGIII-sPLA2 inh,A3A deaminase,A3G conf,UDG A3G counter
COc1cc(/C=N/n2cc(-c3ccccc3)[nH]c2=S)cc(OC)c1O,2,46*,-23,2,-14,85*,1
O=S(=O)(Cc1ccccc1)N=Nc1c(O)[nH]c2ccc(Br)cc12,1,51*,29,·,-1,68*,-3
CCCCCn1c(=O)c2ccccc2n2c(=S)[nH]nc12,-2,43*,-4,19,-6,76*,-1
Nc1[nH]n(-c2ccccc2)c(=O)c1N=Nc1ccccc1[N+](=O)[O-],0,-1,6,6,1,·,·
CC(=O)N1[C@@H](CO)[C@@H](c2ccc(-c3cccc(F)c3)cc2)[C@@H]1CNCC1CCC1,·,·,·,-5,·,·,·
C[C@@H]1CCN(C2CC2)S(=O)(=O)c2ccc(N3CCC[C@H]3CO)cc2O1,·,·,·,4,·,·,·
CC(C)(CS(=O)(=O)[O-])NC(=O)CC[N+](C)(C)CCO,-1,88*,-5,7,9,94*,·
C=CCNC(=O)CN(C(=O)Cc1ccc(Cl)nc1)c1cccc(Br)c1,·,·,·,-1,·,·,·
O=c1[nH]c(SCc2ccccc2[N+](=O)[O-])nc2nc[nH]c12,8,61*,2,-4,0,-7,2
S=C(Nc1ccc(Br)cc1Cl)NN1CCOCC1,-7,61*,6,5,1,3,·
O=C(COC(=O)/C=C/c1ccccc1)Nc1ccc2c(c1)OCCO2,·,-5,·,-3,-4,·,·
CC(C)(C)NC(=O)C(c1ccccc1)N(Cc1ccco1)C(=O)c1csnn1 (centres undefined),0,-1,13,3,1,·,·
CCNc1nc(NCC)n2c(SCC(=O)Nc3ccc(CC)cc3)nnc2n1,6,49*,·,·,3,47*,-1
CCOC(=O)C1=C(C)N(c2ccc(C)cc2)C(=O)/C1=C\c1ccc(O)c(OC)c1,7,77*,12,-24,2,6,·
COC(=O)CSc1nc(N)c2c3c(sc2n1)C(c1ccccc1)SC(c1ccccc1)C3 (centres undefined),8,43*,23,·,-1,4,2
CCN(CC)c1ccc(NC(=O)c2ccc(=O)[nH]c2)cc1S(=O)(=O)Nc1ccccc1OC,5,56*,-11,-25,-1,38*,-3
Cc1nc2scc(-c3ccccc3)c2c(=O)n1N=C1C=CC(=O)C=C1,·,65*,-19,-44,-1,93*,2
Cc1ccc(NC(=O)C2CCN(c3nc(C)cc(C)n3)CC2)cc1,0,48*,-6,-5,0,-7,0
Cc1nn(-c2ccc(Cl)cc2Cl)c(=O)c2ccccc12,-4,0,-6,3,-2,·,·
CCOC(=O)[C@]12CCCCC/C=C\1N(CCc1ccc(Cl)cc1)C(=O)[C@H]2CC(=O)N1CCCC1,·,·,·,-8,·,·,·
COc1ccccc1-n1c(-c2ccccc2)n[nH]c1=S,7,68*,2,18,3,58*,-4
S=c1nc[nH]c2c1[nH]c1ccccc12,1,48*,17,6,-4,71*,-1
COC(=O)c1ccc(/C=N/Nc2nc(-c3ccc(C)cc3)cs2)cc1,-2,45*,23,·,1,-4,·
O=C(C(Cc1ccccc1)N1C(=O)C2C3C=CC(C3)C2C1=O)N1CCCCCC1 (centres undefined),4,1,2,-1,-3,·,·
FC(F)(F)c1cccc(NC(=S)NNC(=S)Nc2cccc(C(F)(F)F)c2)c1,5,-13,-1,·,1,·,·
O=C(CSc1ccccc1)Nc1nnc(COc2ccc(Cl)cc2)s1,-1,44*,10,-22,7,58*,-6
CC1(C)Cc2c(C#N)c(SCC(=O)O)nc(N3CCOCC3)c2CO1,-3,61*,·,4,-3,-9,-7
CCOCC(=O)Nc1nnc(COc2ccc(Cl)cc2)s1,-4,41*,13,-5,2,20*,-3
COC(=O)[C@H]1C[C@@]2(N3CCCCC3)c3ccccc3N[C@H]2N1S(=O)(=O)c1ccc(C)cc1,·,·,·,12,·,·,·

# High-throughput results deposited in PubChem BioAssay by several laboratories.
